Experiments:
[1] = target: Protein kinase C gamma type (Homo sapiens) (UniProt P05129); details: at 1 µM;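 further: each value is an averaged percent inhibition of the enzyme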
[2] = target: T1, Protein kinase C iota type (Homo sapiens) (UniProt P41743); details: at 0.1 µM
T1 sequence (whole entry): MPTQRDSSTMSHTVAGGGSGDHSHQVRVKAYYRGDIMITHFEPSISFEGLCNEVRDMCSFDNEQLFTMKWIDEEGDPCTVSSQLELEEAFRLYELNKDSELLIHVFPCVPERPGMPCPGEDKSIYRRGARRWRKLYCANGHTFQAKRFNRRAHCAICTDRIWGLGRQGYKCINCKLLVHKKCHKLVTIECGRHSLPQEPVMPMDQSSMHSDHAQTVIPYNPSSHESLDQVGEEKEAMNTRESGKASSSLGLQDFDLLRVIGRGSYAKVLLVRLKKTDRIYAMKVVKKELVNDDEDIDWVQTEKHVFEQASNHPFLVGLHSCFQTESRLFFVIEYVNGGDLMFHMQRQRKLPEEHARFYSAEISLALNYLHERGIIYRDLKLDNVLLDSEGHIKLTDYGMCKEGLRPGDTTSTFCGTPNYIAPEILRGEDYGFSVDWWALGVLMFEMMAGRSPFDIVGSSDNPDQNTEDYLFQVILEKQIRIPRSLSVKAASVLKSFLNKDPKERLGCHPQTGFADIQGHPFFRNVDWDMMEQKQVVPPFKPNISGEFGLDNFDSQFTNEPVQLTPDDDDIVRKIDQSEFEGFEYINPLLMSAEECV

[3] = target: T1, Protein kinase C iota type (Homo sapiens); details: at 1 µM
[4] = target: Protein kinase C theta type (Homo sapiens) (UniProt Q04759); details: at 0.1 µM
[5] = target: Protein kinase C theta type (Homo sapiens) (UniProt Q04759); details: at 1 µM
[6] = target: Protein kinase C beta type (Homo sapiens) (UniProt P05771); details: at 0.1 µM
[7] = target: Protein kinase C beta type (Homo sapiens) (UniProt P05771); details: at 1 µM
[8] = target: T2, Serine/threonine-protein kinase D1 (Homo sapiens) (UniProt Q15139); details: at 0.1 µM
T2 sequence (whole entry): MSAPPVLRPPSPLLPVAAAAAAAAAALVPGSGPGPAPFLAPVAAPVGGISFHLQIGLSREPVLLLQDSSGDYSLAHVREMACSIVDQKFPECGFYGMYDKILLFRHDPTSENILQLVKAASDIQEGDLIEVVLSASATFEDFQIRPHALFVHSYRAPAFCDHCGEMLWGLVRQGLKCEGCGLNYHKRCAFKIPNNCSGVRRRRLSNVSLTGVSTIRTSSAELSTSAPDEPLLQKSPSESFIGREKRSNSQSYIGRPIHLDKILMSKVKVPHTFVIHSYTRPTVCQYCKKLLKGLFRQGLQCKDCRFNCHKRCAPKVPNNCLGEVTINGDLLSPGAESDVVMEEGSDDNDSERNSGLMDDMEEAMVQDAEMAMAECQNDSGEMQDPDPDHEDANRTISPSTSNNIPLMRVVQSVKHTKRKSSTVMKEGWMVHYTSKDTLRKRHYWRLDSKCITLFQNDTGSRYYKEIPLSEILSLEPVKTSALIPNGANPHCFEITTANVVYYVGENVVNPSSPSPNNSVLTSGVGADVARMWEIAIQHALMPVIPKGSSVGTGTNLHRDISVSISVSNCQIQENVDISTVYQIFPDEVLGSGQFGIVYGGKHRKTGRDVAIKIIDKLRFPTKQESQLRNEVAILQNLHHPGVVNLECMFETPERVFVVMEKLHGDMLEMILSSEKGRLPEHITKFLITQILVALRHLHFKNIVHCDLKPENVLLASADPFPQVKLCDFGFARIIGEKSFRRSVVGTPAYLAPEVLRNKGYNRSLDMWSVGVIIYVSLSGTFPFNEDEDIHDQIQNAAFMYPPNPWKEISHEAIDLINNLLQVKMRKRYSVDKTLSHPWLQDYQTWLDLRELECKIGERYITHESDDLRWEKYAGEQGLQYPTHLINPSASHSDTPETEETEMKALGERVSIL

[9] = target: T2, Serine/threonine-protein kinase D1 (Homo sapiens); details: at 1 µM
[10] = target: T3, Serine/threonine-protein kinase D2 (Homo sapiens) (UniProt Q9BZL6); details: at 0.1 µM
T3 sequence (whole entry): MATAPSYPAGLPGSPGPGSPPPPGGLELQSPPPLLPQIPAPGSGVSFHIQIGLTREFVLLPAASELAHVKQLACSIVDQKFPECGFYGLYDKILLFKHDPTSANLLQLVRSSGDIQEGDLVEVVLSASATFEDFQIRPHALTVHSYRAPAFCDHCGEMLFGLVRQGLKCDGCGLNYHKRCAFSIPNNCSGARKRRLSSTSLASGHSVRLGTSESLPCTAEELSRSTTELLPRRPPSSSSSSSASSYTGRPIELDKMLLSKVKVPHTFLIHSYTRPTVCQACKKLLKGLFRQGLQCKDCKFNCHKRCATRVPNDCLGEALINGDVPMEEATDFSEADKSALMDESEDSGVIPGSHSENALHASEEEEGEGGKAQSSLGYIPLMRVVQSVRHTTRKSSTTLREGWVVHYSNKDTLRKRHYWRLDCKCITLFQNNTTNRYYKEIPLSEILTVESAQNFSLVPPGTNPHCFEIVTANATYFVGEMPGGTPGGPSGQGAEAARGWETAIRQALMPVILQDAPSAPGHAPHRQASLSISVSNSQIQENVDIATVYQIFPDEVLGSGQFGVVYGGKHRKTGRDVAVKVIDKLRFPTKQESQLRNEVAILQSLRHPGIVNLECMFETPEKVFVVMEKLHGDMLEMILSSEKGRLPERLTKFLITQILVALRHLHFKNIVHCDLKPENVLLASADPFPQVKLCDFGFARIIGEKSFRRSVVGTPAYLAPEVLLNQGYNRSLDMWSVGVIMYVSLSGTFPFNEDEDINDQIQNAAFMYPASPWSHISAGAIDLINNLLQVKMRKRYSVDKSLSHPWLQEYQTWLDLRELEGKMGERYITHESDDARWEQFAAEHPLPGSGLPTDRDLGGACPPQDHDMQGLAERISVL

[11] = target: T3, Serine/threonine-protein kinase D2 (Homo sapiens); details: at 1 µM
[12] = target: T4, Serine/threonine-protein kinase D3 (Homo sapiens) (UniProt O94806); details: at 0.1 µM
T4 sequence (whole entry): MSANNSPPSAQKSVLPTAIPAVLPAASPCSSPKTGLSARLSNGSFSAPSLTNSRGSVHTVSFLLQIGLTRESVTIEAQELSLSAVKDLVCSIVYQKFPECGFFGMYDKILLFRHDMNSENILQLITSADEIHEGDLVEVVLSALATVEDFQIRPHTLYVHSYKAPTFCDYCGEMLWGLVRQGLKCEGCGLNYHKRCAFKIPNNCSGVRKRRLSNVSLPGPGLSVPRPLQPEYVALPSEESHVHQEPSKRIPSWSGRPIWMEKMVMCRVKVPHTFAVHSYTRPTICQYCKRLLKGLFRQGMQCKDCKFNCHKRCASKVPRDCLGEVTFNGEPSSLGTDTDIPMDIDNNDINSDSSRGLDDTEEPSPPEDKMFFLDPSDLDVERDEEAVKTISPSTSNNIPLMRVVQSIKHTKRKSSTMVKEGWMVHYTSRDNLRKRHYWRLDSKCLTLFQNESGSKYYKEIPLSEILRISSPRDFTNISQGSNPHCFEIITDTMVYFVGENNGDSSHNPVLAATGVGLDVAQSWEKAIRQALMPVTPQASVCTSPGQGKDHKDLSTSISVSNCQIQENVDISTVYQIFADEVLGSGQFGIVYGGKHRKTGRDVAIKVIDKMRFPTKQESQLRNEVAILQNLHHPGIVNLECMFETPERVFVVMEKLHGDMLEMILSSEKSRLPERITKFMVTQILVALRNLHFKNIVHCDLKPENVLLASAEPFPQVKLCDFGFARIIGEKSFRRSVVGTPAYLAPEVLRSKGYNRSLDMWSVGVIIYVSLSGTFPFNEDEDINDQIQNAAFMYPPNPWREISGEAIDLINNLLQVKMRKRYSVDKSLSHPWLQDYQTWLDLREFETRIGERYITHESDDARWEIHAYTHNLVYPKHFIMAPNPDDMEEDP

[13] = target: T4, Serine/threonine-protein kinase D3 (Homo sapiens); details: at 1 µM
[14] = target: T5, cGMP-dependent protein kinase 1 (Homo sapiens) (UniProt Q13976); details: at 0.1 µM
T5 sequence (whole entry): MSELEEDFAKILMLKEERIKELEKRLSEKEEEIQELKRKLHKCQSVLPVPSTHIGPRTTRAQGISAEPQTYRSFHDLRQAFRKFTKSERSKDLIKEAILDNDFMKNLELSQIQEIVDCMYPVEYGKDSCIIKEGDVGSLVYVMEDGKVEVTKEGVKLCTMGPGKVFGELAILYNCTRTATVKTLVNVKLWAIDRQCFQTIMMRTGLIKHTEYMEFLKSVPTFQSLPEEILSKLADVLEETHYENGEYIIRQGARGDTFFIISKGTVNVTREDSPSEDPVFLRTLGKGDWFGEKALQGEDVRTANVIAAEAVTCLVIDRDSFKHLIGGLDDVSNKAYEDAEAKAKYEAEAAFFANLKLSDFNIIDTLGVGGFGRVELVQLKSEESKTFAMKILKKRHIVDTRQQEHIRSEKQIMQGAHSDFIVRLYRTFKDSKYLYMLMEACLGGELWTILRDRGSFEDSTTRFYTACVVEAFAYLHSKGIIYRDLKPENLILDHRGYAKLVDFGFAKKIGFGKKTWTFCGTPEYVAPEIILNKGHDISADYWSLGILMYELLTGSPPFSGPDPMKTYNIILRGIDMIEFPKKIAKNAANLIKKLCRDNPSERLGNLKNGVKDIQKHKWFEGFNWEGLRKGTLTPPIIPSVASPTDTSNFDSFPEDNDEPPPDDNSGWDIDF

[15] = target: T5, cGMP-dependent protein kinase 1 (Homo sapiens); details: at 1 µM
[16] = target: T6, cGMP-dependent protein kinase 2 (Homo sapiens) (UniProt Q13237); details: at 0.1 µM
T6 sequence (whole entry): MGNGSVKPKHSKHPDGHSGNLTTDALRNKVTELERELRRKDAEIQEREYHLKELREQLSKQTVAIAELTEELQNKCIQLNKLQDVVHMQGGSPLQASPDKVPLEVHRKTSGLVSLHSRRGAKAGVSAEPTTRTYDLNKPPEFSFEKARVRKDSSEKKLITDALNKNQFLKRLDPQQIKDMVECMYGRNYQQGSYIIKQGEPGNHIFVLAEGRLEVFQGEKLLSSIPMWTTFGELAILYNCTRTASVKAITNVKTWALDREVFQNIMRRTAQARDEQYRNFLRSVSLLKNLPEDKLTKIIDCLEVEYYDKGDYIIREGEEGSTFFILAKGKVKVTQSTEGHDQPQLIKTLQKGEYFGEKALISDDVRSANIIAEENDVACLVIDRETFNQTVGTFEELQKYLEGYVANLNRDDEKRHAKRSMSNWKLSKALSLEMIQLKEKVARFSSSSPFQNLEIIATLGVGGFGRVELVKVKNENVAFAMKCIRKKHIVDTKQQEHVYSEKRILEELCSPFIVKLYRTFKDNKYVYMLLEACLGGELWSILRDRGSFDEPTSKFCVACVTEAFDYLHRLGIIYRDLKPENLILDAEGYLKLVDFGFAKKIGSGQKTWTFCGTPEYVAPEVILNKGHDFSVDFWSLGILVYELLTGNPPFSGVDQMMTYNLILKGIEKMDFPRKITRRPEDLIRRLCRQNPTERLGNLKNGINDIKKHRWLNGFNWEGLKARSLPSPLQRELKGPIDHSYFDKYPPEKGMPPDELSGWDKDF

[17] = target: T6, cGMP-dependent protein kinase 2 (Homo sapiens); details: at 1 µM
[18] = target: T7, cAMP-dependent protein kinase catalytic subunit PRKX (Homo sapiens) (UniProt P51817); details: at 0.1 µM
T7 sequence (whole entry): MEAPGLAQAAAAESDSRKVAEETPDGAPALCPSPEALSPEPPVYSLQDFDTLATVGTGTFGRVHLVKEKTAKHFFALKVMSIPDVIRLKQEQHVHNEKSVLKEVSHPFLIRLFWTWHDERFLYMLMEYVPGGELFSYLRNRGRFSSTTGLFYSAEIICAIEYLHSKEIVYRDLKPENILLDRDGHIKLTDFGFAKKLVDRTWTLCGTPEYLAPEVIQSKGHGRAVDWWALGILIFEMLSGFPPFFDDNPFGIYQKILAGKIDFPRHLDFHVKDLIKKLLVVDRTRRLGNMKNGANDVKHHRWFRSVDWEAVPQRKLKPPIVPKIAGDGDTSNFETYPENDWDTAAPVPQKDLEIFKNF

[19] = target: T7, cAMP-dependent protein kinase catalytic subunit PRKX (Homo sapiens); details: at 1 µM
[20] = target: Rho-associated protein kinase 1 (Homo sapiens) (UniProt Q13464); details: at 0.1 µM;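 further: values are mean percent inhibition of ROCK1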
Rho-associated protein kinase 1 (Homo sapiens), sequence (Q13464 2-1354 limits assumed): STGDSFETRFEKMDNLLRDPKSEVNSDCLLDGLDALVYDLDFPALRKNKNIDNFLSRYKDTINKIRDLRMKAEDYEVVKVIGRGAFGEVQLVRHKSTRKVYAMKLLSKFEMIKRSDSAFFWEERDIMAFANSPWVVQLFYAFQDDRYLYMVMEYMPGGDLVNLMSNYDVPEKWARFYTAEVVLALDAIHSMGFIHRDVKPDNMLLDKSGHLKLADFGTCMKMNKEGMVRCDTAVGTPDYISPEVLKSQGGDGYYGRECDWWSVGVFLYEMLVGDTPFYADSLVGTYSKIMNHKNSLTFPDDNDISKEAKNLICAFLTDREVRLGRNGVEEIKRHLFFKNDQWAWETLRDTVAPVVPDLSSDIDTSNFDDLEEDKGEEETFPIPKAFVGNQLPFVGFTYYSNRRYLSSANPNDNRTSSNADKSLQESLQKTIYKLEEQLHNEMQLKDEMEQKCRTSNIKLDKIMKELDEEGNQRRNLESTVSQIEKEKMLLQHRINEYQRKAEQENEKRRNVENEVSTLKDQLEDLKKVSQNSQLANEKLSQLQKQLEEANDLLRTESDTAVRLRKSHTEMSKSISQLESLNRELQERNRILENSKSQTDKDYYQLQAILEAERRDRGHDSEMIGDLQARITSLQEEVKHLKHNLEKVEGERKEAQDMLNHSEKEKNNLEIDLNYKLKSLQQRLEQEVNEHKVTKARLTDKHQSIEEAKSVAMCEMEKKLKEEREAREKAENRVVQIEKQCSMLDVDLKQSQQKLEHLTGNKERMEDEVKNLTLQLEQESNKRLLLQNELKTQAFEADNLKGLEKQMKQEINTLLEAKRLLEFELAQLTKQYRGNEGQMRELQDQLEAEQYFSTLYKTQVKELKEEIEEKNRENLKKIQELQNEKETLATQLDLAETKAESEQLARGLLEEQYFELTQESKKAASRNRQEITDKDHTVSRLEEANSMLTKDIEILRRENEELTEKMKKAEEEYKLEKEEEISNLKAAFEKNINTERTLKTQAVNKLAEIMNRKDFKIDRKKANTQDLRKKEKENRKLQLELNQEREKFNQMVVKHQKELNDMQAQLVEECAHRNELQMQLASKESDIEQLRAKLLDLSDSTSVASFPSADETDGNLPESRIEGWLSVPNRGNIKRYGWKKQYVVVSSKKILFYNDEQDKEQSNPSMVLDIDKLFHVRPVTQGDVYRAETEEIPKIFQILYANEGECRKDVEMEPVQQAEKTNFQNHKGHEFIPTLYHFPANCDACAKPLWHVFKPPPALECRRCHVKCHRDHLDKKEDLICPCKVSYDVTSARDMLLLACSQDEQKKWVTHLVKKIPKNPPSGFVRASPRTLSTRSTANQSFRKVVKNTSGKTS

Protein kinase C theta type (Homo sapiens), sequence (Q04759 whole entry, looked up): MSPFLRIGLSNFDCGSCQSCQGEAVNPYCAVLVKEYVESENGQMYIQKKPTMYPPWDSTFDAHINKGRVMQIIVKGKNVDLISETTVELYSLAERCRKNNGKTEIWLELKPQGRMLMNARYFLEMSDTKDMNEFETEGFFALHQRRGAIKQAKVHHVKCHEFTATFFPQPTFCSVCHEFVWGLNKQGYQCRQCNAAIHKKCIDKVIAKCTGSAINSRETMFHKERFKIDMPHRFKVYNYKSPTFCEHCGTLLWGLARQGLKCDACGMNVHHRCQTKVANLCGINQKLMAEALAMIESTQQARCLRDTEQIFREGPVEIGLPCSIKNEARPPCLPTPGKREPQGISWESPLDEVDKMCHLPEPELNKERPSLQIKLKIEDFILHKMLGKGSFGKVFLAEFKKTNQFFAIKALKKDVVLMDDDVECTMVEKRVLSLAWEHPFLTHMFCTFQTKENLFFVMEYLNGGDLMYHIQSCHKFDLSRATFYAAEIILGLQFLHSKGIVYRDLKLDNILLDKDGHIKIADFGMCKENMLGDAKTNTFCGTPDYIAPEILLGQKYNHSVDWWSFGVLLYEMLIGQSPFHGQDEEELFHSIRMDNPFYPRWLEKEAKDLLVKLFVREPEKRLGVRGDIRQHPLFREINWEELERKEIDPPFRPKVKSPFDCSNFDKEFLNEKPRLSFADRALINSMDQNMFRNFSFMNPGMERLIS
Protein kinase C beta type (Homo sapiens), sequence (P05771 2-671 limits assumed): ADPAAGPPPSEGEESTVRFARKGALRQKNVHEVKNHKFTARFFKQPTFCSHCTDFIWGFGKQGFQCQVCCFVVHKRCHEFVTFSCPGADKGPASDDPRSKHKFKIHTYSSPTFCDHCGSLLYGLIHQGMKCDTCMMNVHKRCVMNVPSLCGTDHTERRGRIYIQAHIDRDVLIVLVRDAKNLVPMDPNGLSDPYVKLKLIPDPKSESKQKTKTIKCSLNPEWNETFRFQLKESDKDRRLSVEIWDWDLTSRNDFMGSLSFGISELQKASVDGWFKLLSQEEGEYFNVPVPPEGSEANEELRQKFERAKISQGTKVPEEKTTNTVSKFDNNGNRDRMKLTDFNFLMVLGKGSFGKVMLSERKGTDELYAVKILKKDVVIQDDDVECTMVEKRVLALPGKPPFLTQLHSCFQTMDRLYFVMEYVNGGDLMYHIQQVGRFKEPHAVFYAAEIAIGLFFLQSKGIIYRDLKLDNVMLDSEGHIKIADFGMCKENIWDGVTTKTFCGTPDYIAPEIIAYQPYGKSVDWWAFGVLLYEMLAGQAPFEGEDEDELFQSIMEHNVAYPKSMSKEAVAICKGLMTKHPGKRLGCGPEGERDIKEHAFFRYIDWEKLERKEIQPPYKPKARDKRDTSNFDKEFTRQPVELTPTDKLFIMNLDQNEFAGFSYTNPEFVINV

SMILES	inhibition [1]	inhibition [2]	inhibition [3]	inhibition [4]	inhibition [5]	inhibition [6]	inhibition [7]	inhibition [8]	inhibition [9]	inhibition [10]	inhibition [11]	inhibition [12]	inhibition [13]	inhibition [14]	inhibition [15]	inhibition [16]	inhibition [17]	inhibition [18]	inhibition [19]	inhibition [20]
CS(=O)(=O)CCN(CC#N)Cc1ccc(-c2ccc3ncnc(Nc4ccc(OCc5cccc(F)c5)c(Cl)c4)c3c2)o1	-0.45%	1.19%	0.81%	0.98%	0.92%	0.59%	0.66%	-2.21%	-3.04%	-2.89%	-4.76%	-2.15%	-3.08%	2.42%	3.06%	0.52%	0.66%	1.58%	1.54%	0.99%
Fc1cccc(COc2ccc(Nc3ncnc4cc(-c5ccc[nH]5)sc34)cc2Cl)c1	2.69%	1.76%	1.59%	0.25%	2.17%	0.99%	2.94%	-0.95%	-1.14%	-0.92%	-2.9%	-1.25%	-2.13%	3.64%	4.28%	2.82%	2.46%	2%	3.5%	0.2%
Cc1ccc(C(=O)NC2CCCCC2)cc1-c1ccc(C(=O)NCC2CC2)cc1	3.86%	0.11%	2.97%	1.39%	0.58%	1.11%	3.12%	1.97%	2.69%	1.98%	2.9%	2.25%	2.53%	4.55%	4.23%	2.62%	2.94%	2.1%	0.91%	1.64%
